Shown is part of a subset that was picked to be rich in hits.
Tg IFNy HTS: T. gondii growth inhibition under IFN-gamma; activity change, negative = inhibition, % (concentration not given with the values); AID 1259416; actives 3.8% (n = 69,000); Toxoplasma gondii growth in IFN-gamma-treated host cells; hits give low values; in the data active = activity change below about -70%, passing the limit was not always enough;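 note: host cells are HeLa cells infected with Toxoplasma gondii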
A number is an active result; 0 = inactive; ! = repeats disagree.

SMILES | Tg IFNy HTS
CCOc1ccc(-c2nc3c(s2)CN(C(=O)Nc2cc(C)ccc2C)CC3)cc1 | -112.4
Cc1c(C)c(C)c(C(=O)CCc2cccc(NC(=O)C3CCC3)c2)c(C)c1C | -92
CCN(CC)S(=O)(=O)c1ccc2c(c1)NC(=O)CO2 | 0
COCCNC(=O)c1nc(Nc2cccc(C)c2)c2ccccc2n1 | 0
Cc1ccc(C2c3[nH]c4ccccc4c3CCN2C(=O)c2ccc3c(c2)OCO3)cc1 (stereo not given) | 0
CC(C)C(=O)N1C[C@H]2CN(C(=O)C3CC3)C[C@@H]2c2ccccc21 | 0
CC(C)(C)c1cc(CN2CCN(S(=O)(=O)c3ccccc3)CC2)[nH]n1 | 0
Cc1c(C(=O)NCc2cccnc2-n2ccnc2)nnn1Cc1ccccc1 | 0
Cc1nccn1CCN(C)c1cc(NC2CC2)nc(N)n1 | 0
COC(=O)c1ccc2nc(N)sc2c1 | 0
COc1ccc(OC)c(CC(=O)N2CCC(c3ccccc3C(=O)O)C2)c1 (stereo not given) | 0
Cc1c2oc3c(C)ccc(C(=O)N[C@@H]4C(=O)N[C@H](C(C)C)C(=O)N5CCC[C@H]5C(=O)N(C)CC(=O)N(C)[C@@H](C(C)C)C(=O)O[C@@H]4C)c3nc-2c(C(=O)N[C@@H]2C(=O)N[C@H](C(C)C)C(=O)N3CCC[C@H]3C(=O)N(C)CC(=O)N(C)[C@@H](C(C)C)C(=O)O[C@@H]2C)c(N)c1=O | -82
CCc1cnc(C)nc1N1CCN(Cc2ccc3c(c2)OCO3)C(=O)C1 | -85
CCCNC(=O)c1nc(Nc2ccc(F)cc2)c2ccccc2n1 | 0
CCOc1ccc(CNC(=O)Cn2ncc3c(N4CCOCC4)ncnc32)cc1OCC | 0
CN(C)CCNC(=O)c1cc(-c2ccn(-c3ccccc3)n2)n2ccccc12 | -106.0
Cc1cccc(NC(=O)Cn2c(=O)cc(C(=O)N3CCC(C)CC3)c3ccccc32)c1C | 0
Cn1sc(=O)c2cc(S(=O)(=O)NCCc3ccncc3)ccc21 | 0
CCN1c2cc(C)ccc2-n2cccc2C12CCN(C(=O)NCc1ccccc1)CC2 | 0
C=CCN(CC=C)C(=O)Nc1ccc2nsnc2c1 | -81
Cc1ncsc1C(=O)NC(Cc1cc(=O)[nH]c(-c2ccccn2)n1)c1ccc(F)cc1 (stereo not given) | 0
CCN(C)Cc1n[nH]c(=O)n1-c1cc(F)ccc1C | 0
CCOc1ccc(C(=O)N2CCC3(CC2)Nc2cc(OC)ccc2-n2cccc23)cc1 | 0
COCCN1CCOCC2(C1)CN(C(=O)c1cccn1C)CCO2 (stereo not given) | 0
Cc1ccccc1NC(=O)c1ccc2ccc(N3CCN(C)CC3)n2c1 | 0
SMILES | Tg IFNy HTS
CC(C)n1nccc1NC(=O)CCn1ccnc1-c1ccccc1 | 0
Cc1cc(-c2ccnc3c2ccn3C)c(=O)[nH]c1C | 0
COc1ccc(-c2cnc(N)cn2)cc1Cl | -87.7
CN(C)C1CCN(C(=O)C2=NOC3(CCN(Cc4cccc(C#N)c4)C3)C2)CC1 (stereo not given) | 0
CCOCC(=O)NCCc1csc(-c2ccc(F)cc2)n1 | 0
O=C(CN1CCCC1Cn1cccn1)Nc1nc2c(s1)CCCC2 (stereo not given) | -78
Cc1ccc(-c2nc(CN3CCCCC3CCn3cccn3)c(C)o2)s1 (stereo not given) | 0
Cc1ccc(Sc2ncnc3ccsc23)cc1 | 0
NC(=O)N1CCC2(C=Cc3ccccc32)CC1 | 0
Cc1c(NC(=O)Cc2ccccc2)c(=O)n(-c2ccccc2)n1C | 0
O=S(=O)(NCCc1csc(-c2cccc(F)c2)n1)c1ccccc1F | 0
COc1ccccc1-c1nc(Cn2nnc(C(=O)Nc3ccccc3C)c2C)c(C)o1 | 0
CN(Cc1nncn1-c1ccc(Cl)cc1)S(C)(=O)=O | 0
O=C(NC1CC1)c1nc(C(=O)N2CCC3(CC2)OCCO3)cs1 | 0
COc1ccc(-c2nc(C3CCN(S(=O)(=O)C4CC4)CC3)cc3c2ncn3C)cc1 | 0
Cc1ccc(CNC(=O)Cn2ncc3c(N4CCCCC4)ncnc32)cc1 | -103
CCN1c2cc(Cl)ccc2C(=O)NC12CCN(C(=O)Nc1ccc(OC)cc1)CC2 | 0
CCn1c(=O)c(C(=O)Nc2cccc(C)n2)c(O)c2ccccc21 | 0
CCOc1ccc(-c2nc3c(s2)CN(S(=O)(=O)c2cccc(F)c2)CC3)cc1 | 0
CCOCC1c2c(cnn2C)CCN1Cc1ccc2c(c1)OCO2 (stereo not given) | 0
CCn1cncc1CNC(=O)c1cn(CC2CCCNC2)nn1 (stereo not given) | 0
O=C(Nc1ncn[nH]1)c1sc2ccccc2c1Cl | 0
CCN1C(=O)CCc2cc(NC(=O)C3CCCC3)ccc21 | 0
N#Cc1ccc(C#CCOC(=O)Nc2ccc(OC(F)(F)F)cc2)cc1 | 0
CN(C)Cc1nn(C)c2c1CCN(C(=O)CC1CC1)C2 | 0
COc1cc(NC(=O)Nc2ccc(Cl)cc2)c(-n2c(C)ccc2C)cc1OC | 0
CS(=O)(=O)N1CC2(COC(C(=O)NCCc3cccnc3)C2)c2ccccc21 (stereo not given) | 0
Cc1ccc(NC(=O)c2snc3c(=O)[nH]cnc23)cc1 | -111
CCCCNc1c(C(=O)OC)c(=O)[nH]c2c(Cl)cccc12 | 0

High-throughput results as filed in PubChem BioAssay.
